Reference: PubChem BioAssay (NCI)
The panel holds about 79,000 compounds, 15% with a hit somewhere; the sample as a whole holds those more often. Unmarked numbers belong to inactive results. The source made the active and inactive calls. No stated cut-off is given here; in the data, active means growth inhibition above about 70%; inactive means the rest.

Key:
[1] = NCI Yeast Anticancer Drug Screen. Data for the rad50 strain (AID 155);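 further: 0% = growth of vehicle-only cultures of the same strain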; settings: S. cerevisiae rad50 strain growth inhibition, hits give high values
Procedure, shortened: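 A DNA repair-deficient yeast mutant serves as the test organism; compound-induced growth inhibition is calculated against vehicle-treated cells.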

[2] = NCI Yeast Anticancer Drug Screen. Data for the mec2-1 strain (AID 157); settings: S. cerevisiae mec2-1 strain, hits give high values
Procedure, shortened: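 mec2-1 yeast strain, carrying an alteration in DNA damage repair or cell cycle control, was exposed to compounds; growth inhibition was measured relative to vehicle-treated controls.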

[3] = NCI Yeast Anticancer Drug Screen. Data for the sgs1 mgt1 strain (AID 161);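 further: 0% = growth of cultures given vehicle only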; settings: S. cerevisiae sgs1 mgt1 strain, hits give high values
Procedure, shortened: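 Yeast cells carrying a defined DNA-repair defect were exposed to test compounds. Growth inhibition was measured relative to vehicle-treated controls.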

[4] = NCI Yeast Anticancer Drug Screen. Data for the cln2 rad14 strain (AID 165);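 further: 0% = growth equal to vehicle treated cultures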; settings: S. cerevisiae cln2 rad14 strain, hits give high values
Procedure, shortened: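 Yeast carrying cln2 and rad14 alterations (cell cycle control and DNA damage repair) were exposed to compounds. Growth inhibition was measured against vehicle-treated controls.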

[5] = NCI Yeast Anticancer Drug Screen. Data for the bub3 strain (AID 167); settings: S. cerevisiae bub3 mutant strain, hits give high values
Procedure, shortened: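 Inhibition values come from growth of compound-treated mutant yeast normalised to vehicle-treated controls.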

[6] = NCI Yeast Anticancer Drug Screen. Data for the mlh1 rad18 strain (AID 175); settings: S. cerevisiae mlh1 rad18 strain growth inhibition, hits give high values
Procedure, shortened: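 Growth inhibition of the yeast strain was measured after compound exposure and expressed relative to vehicle-treated controls. The strain carries defined defects in DNA damage repair.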

[7] = at 5.0 µM (retest, dose inferred, filed as 0.5)
[8] = at 50.0 µM (retest, dose inferred, filed as 5.0)

SMILES | growth inhibition [1, 7] | growth inhibition [1, 8] | growth inhibition ([1]; at 50.0 µM) | growth inhibition [2, 7] | growth inhibition [2, 8] | growth inhibition ([2]; at 50.0 µM) | growth inhibition [3, 7] | growth inhibition [3, 8] | growth inhibition ([3]; at 50.0 µM) | growth inhibition [4, 7] | growth inhibition [4, 8] | growth inhibition ([4]; at 50.0 µM) | growth inhibition [5, 7] | growth inhibition [5, 8] | growth inhibition ([5]; at 50.0 µM) | growth inhibition [6, 7] | growth inhibition [6, 8] | growth inhibition ([6]; at 50.0 µM)
Cc1cccc2c1Oc1ccccc1C2N1C(=O)/C(=C/c2cccs2)SC1=S (configuration not stated) | 1% | 12% | 51.8% | -23% | 37% | 53.8% | -6% | 28% | 88% (active) | -11% | 1% | 72.2% (active) | -8% | -4% | 26.4% | 2% | 45% | 42.4%
C/C(=N\NC(=S)N1CCC(C)CC1)c1cccc2cccnc12 | -5% | 98% (active) | 62.6% | -9% | 98% (active) | -6.1% | 0% | 98% (active) | 83.2% (active) | -10% | 98% (active) | 14.2% | 2% | 98% (active) | 6.05% | -8% | 99% (active) | 6.35%
Cc1ccc(S)c(S)c1 | 65% | 53% | 63.4% | 52% | 34% | 35.9% | 44% | 28% | 39.3% | 81% (active) | 93% (active) | 77.7% (active) | 92% (active) | 93% (active) | 64.6% | 95% (active) | 93% (active) | 41.5%
O=C(c1ccc([N+](=O)[O-])cc1)c1[nH]c2ccccc2c(=O)c1-c1ccccc1 | -2% | 96% (active) | 98% (active) | 14% | 99% (active) | 99% (active) | 0% | 99% (active) | 98.6% (active) | -3% | 95% (active) | 98.6% (active) | -2% | 98% (active) | 98.7% (active) | 25% | 99% (active) | 99% (active)
Cc1c(N2CCCC2)cc2c(c1NC(=O)c1ccccc1Cl)C(C)(C)CC2(C)C | 11% | 95% (active) | 82.8% (active) | -2% | 89% (active) | 59.5% | 20% | 85% (active) | 73.2% (active) | 0% | 91% (active) | 79.3% (active) | 10% | 80% (active) | 90.7% (active) | 22% | 91% (active) | 80.2% (active)
O=C(NCC#CCO)C(F)(F)F | -15% | -1% | -0.9% | -14% | -18% | 13.2% | -3% | -8% | 11.7% | 3% | 9% | 47.8% | -21% | -5% | 11.1% | -5% | -10% | 45.1%
CCOC(=O)NC(NNc1ccc([N+](=O)[O-])cc1[N+](=O)[O-])(C(F)(F)F)C(F)(F)F | 1% | 99% (active) | 97.3% (active) | -3% | 99% (active) | 98.2% (active) | 6% | 99% (active) | 98.4% (active) | 21% | 98% (active) | 98.7% (active) | 19% | 97% (active) | 98% (active) | 4% | 98% (active) | 98.5% (active)
Cc1ccc(O)cc1CCCCO | 2% | -4% | -7.45% | 0% | -1% | -2.1% | -1% | -2% | -3.55% | -2% | 7% | 74.6% (active) | -11% | 0% | -5.95% | 0% | -2% | -3.45%
COc1cc(-c2oc(C=Nc3ccccc3)c([N+](=O)[O-])c2-c2ccc(O)c(OC)c2)ccc1O | 22% | 32% | 34.1% | 19% | 38% | -7.5% | -14% | 74% (active) | 31.4% | 7% | 74% (active) | -18.1% | 5% | 91% (active) | -16.8% | 25% | 61% | 1.65%
CSC(=Nc1ccccc1)NC(=O)Nc1ccc(Cl)cc1 | -8% | -11% | -1.45% | 5% | -15% | 5% | -34% | -17% | -2.1% | -18% | -17% | -31.2% | -22% | -4% | 2.55% | -7% | -5% | 3.15%
CCCC(=O)N(C(=O)CCC)C1=C(Cl)C(=O)c2ccccc2C1=O | 55% | 64% | 29.9% | 95% (active) | 95% (active) | 83.1% (active) | 56% | 72% (active) | 75.1% (active) | 33% | 65% | 74.2% (active) | 91% (active) | 98% (active) | 87.4% (active) | 48% | 64% | 86.6% (active)
CC(=O)c1cccc(NC(=O)C(=O)NNc2n[nH]c(=S)n2N)c1 | 16% | 95% (active) | 89.4% (active) | -20% | 94% (active) | 94.1% (active) | 6% | 90% (active) | 92.9% (active) | 19% | 77% (active) | 92.4% (active) | -19% | 95% (active) | 92.8% (active) | 19% | 94% (active) | 91.1% (active)
C/C(CCn1[nH]c(=O)ccc1=O)=N\NS(=O)(=O)c1ccc(C)cc1 | -3% | -3% | -4.05% | 4% | 15% | 4.6% | 0% | -11% | 12.6% | 11% | 29% | -6.7% | -1% | 6% | -5.15% | -8% | 11% | -10.3%
CCOC(=O)c1cc(Cc2ccccc2)c(=O)n(C)c1-c1ccccc1 | 4% | 75% (active) | 72% (active) | -3% | 83% (active) | 3.1% | 0% | 85% (active) | 93% (active) | 7% | 46% | -5.4% | 5% | 84% (active) | 85.3% (active) | 2% | 86% (active) | 50.1%
Cc1ccc(C(c2ccc(N(C)C)cc2)c2ccc(N(C)C)cc2)cc1 | 97% (active) | 89% (active) | 94.5% (active) | 99% (active) | 92% (active) | 94.7% (active) | 99% (active) | 95% (active) | 93.8% (active) | 78% (active) | 69% | 69% | 98% (active) | 92% (active) | 94.7% (active) | 98% (active) | 92% (active) | 92.7% (active)
O=[N+]([O-])C1=Cc2cc(Cl)ccc2OC1c1cccc2ccccc12 (configuration not stated) | 98% (active) | 83% (active) | 80.5% (active) | 97% (active) | 81% (active) | 88.2% (active) | 97% (active) | 86% (active) | 84.2% (active) | 97% (active) | 80% (active) | 87.1% (active) | 97% (active) | 91% (active) | 85.5% (active) | 98% (active) | 87% (active) | 75.8% (active)
O=C1c2ccccc2C(=O)c2c(Nc3cc4c5c(ccc6c7ccc8c9c(cc(Nc%10cccc%11c%10C(=O)c%10ccccc%10C%11=O)c(c3c56)c97)-c3ccccc3C8=O)C(=O)c3ccccc3-4)cccc21 | 1% | 15% | 16.9% | -5% | -3% | 44% | 2% | -3% | -1.9% | -6% | 4% | 40.8% | -11% | 6% | 3.1% | -13% | -4% | -4.35%
Cc1cc(Cc2ccccc2)ccc1O | 0% | 66% | 51.2% | -6% | 39% | 96.4% (active) | -1% | 50% | 55.8% | -5% | 15% | 57.5% | -11% | 47% | 81% (active) | 8% | 60% | 41%
CCCCCCCCCCCCc1ccc(S(=O)(=O)O)cc1.[Zn+2] | -2% | 55% | 78.4% (active) | 19% | 27% | 13.2% | -4% | 59% | 75.3% (active) | 3% | 38% | -49% | -8% | 35% | 6.15% | -2% | 71% (active) | 30.1%
